Source: PubChem BioAssay (Tox21)
Inconclusive results are not listed. Calls of active or inactive are those of the source. Unless noted, the call rests on the fitted dose curve.

experiment: p53 small molecule agonists, cell-based qHTS assay (AID 1963582; active means well fitted activation curve with a large enough effect in the signal ratio in the repeat runs, not every such curve was filed as active; the % refers to the signal ratio); settings: HCT-116 p53RE-bla reporter, beta-lactamase FRET ratio, 16 h; series mostly up to 66 µM; activation: at the top concentration
Outline: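 Quantitative HTS in p53RE-bla cells: after a 5 h settling period, compounds delivered in DMSO were left on cells for 16 h at 37 C, and reporter induction was measured as fluorescence following 2 h substrate loading.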
On the % scale 0 is the no-effect control and ±100 the full control effect.

| Structure (SMILES) | activation |
| --- | --- |
| O=c1[nH]c(=O)n([C@H]2C[C@H](O)[C@@H](CO)O2)cc1I | 0.0504% [at 30.3 µM] (inactive) |
| CC[N+](CC)(CC)CCOc1cccc(OCC[N+](CC)(CC)CC)c1OCC[N+](CC)(CC)CC | -0.418% [at 30.3 µM] (inactive) |
| C[N+]1(C)[C@@H]2CC(OC(=O)[C@H](CO)c3ccccc3)C[C@H]1[C@@H]1O[C@@H]12 (stereo not given in full) | 2.03% [at 30.3 µM] (inactive) |
| C[C@@H]1C[C@H]2[C@@H]3CCC4=CC(=O)C=C[C@]4(C)[C@@]3(F)[C@@H](O)C[C@]2(C)[C@H]1C(=O)CO | -3.71% [at 30.3 µM] (inactive) |
| C[C@H]1C[C@H]2[C@@H]3CCC4=CC(=O)C=C[C@]4(C)[C@@]3(F)[C@@H](O)C[C@]2(C)[C@@]1(O)C(=O)COP(=O)(O)O | 0.0732% (inactive) |
| CCOC(=O)OC(C)OC1=C(C(=O)Nc2ccccn2)N(C)S(=O)(=O)c2ccccc21 (stereo not given) | -3.42% [at 30.3 µM] (inactive) |
| C[N+](C)(C)CC(O)CC(=O)[O-] (stereo not given) | 0.0504% [at 30.3 µM] (inactive) |
| Cc1cccc(C)c1OCC(C)N (stereo not given) | -3.29% [at 30.3 µM] (inactive) |
| CC1=NS(=O)(=O)c2cc(Cl)ccc2N1 | 2.28% [at 30.3 µM] (inactive) |
| CC(C)NCC(O)c1ccc(NS(C)(=O)=O)cc1 (stereo not given) | -0.458% (inactive) |
| CC[C@H]1OC(=O)[C@H](C)[C@@H](O[C@H]2C[C@@](C)(OC)[C@@H](O)[C@H](C)O2)[C@H](C)[C@@H](O[C@@H]2O[C@H](C)C[C@H](N(C)C)[C@H]2O)[C@](C)(OC)C[C@@H](C)C(=O)[C@H](C)[C@@H](O)[C@]1(C)O | 0.699% (inactive) |
| CC[C@H]1OC(=O)[C@H](C)[C@@H](O[C@H]2C[C@@](C)(OC)[C@@H](O)[C@H](C)O2)[C@H](C)[C@@H](O[C@@H]2O[C@H](C)C[C@H](N(C)C)[C@H]2O)[C@](C)(O)C[C@@H](C)C(=O)[C@H](C)[C@@H](O)[C@]1(C)O | 0.375% [at 30.3 µM] (inactive) |
| NCCCNCCSP(=O)(O)O | 1.38% [at 5.99 µM] (inactive) |
| NS(=O)(=O)c1cc2c(cc1Cl)NC(C(Cl)Cl)NS2(=O)=O (stereo not given) | 0.235% [at 30.3 µM] (inactive) |
| CCOC(=O)[C@H](CCc1ccccc1)N[C@@H](C)C(=O)N1CCC[C@H]1C(=O)O | -3.35% [at 30.3 µM] (inactive) |
| COC(=O)[C@@H]1[C@H]2C[C@H]3c4[nH]c5ccccc5c4CCN3C[C@@H]2CC[C@@H]1O | 4.2% [at 30.3 µM] (inactive) |
| Oc1cccc(O)c1O | -5.81% (inactive) |
| COc1cc(C(=O)NC2CCCNC2)cc(OC)c1OC (stereo not given) | 2.54% [at 30.3 µM] (inactive) |
| CCN[C@@H]1C[C@H](N)[C@@H](OC2OC(CN)=CCC2N)[C@H](O)[C@H]1O[C@H]1OC[C@](C)(O)[C@H](NC)[C@H]1O (stereo not given in full) | 5.55% [at 0.249 µM] (inactive) |
| O=C(O)CCNC(=O)c1ccccc1 | 0.168% [at 30.3 µM] (inactive) |

| Structure (SMILES) | activation |
| --- | --- |
| CN1CCN(C(c2ccccc2)c2ccccc2)CC1 | 1.32% [at 30.3 µM] (inactive) |
| CCCN(CCC)C(=O)C(CCC(=O)O)NC(=O)c1ccccc1 (stereo not given) | 2.02% [at 30.3 µM] (inactive) |
| CNS(=O)(=O)Cc1ccc2[nH]cc(CCN(C)C)c2c1 | -2.54% [at 30.3 µM] (inactive) |
| CCN(CC)CCNC(=O)c1cc(S(C)(=O)=O)ccc1OC | 0% [at 30.3 µM] (inactive) |
| CCOC(=O)[C@H](CCc1ccccc1)N[C@@H](C)C(=O)N1[C@H](C(=O)O)C[C@@H]2CCC[C@@H]21 | 1.73% [at 30.3 µM] (inactive) |
| Nc1ccc(S(=O)(=O)NC(=O)c2ccccc2)cc1 | -0.876% [at 30.3 µM] (inactive) |
| CN1CCN(c2c(F)cc3c(=O)c(C(=O)O)cn(CCF)c3c2F)CC1 | -0.213% [at 30.3 µM] (inactive) |
| CCn1cc(C(=O)O)c(=O)c2cnc(N3CCCC3)nc21 | 1.25% [at 5.99 µM] (inactive) |
| CCn1cc(C(=O)O)c(=O)c2cc(F)c(N3CCNCC3)cc21 | -0.448% [at 30.3 µM] (inactive) |
| Cc1[nH]cnc1CN1CCc2c(c3ccccc3n2C)C1=O | -1.38% [at 30.3 µM] (inactive) |
| CC(C)(C)NCC(O)COc1cccc2c1C[C@H](O)[C@H](O)C2 (stereo not given in full) | -2.08% [at 30.3 µM] (inactive) |
| O=C(Oc1ccccc1C(=O)O)c1ccccc1O | 0.673% [at 30.3 µM] (inactive) |
| C[n+]1ccccc1/C=N/O | 2.24% [at 30.3 µM] (inactive) |
| CC12CCC(CC1=O)C2(C)C (stereo not given) | 0.811% (inactive) |
| COC(=O)CCc1ccc(OCC(O)CNC(C)C)cc1 (stereo not given) | 0.27% [at 30.3 µM] (inactive) |
| NCCCCCC(=O)O | -0.154% [at 30.3 µM] (inactive) |
| CCOc1cc(N)c(Cl)cc1C(=O)NCC1CN(Cc2ccc(F)cc2)CCO1 (stereo not given) | -7.71% [at 30.3 µM] (inactive) |
| CCCc1nn(C)c2c(=O)[nH]c(-c3cc(S(=O)(=O)N4CCN(C)CC4)ccc3OCC)nc12 | -2.95% [at 30.3 µM] (inactive) |
| Cc1ccc(S(=O)(=O)NC(=O)NN2CC3CCCC3C2)cc1 (stereo not given) | 1.95% [at 30.3 µM] (inactive) |

experiment: cAMP Responsive Elements (CRE) small molecule agonists, cell-based qHTS assay (AID 1963590); settings: CRE-bla HEK293T, beta-lactamase FRET ratio, 3 h; series mostly up to 92.4 µM; activation: at the top concentration
Outline: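 Agonist mode qHTS in CRE-bla HEK 293T cells: compounds dosed from DMSO for 3 h at 37 C/5% CO2, followed by LiveBLAzer B/G FRET substrate for 2 h at room temperature.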

| Structure (SMILES) | activation |
| --- | --- |
| O=c1[nH]c(=O)n([C@H]2C[C@H](O)[C@@H](CO)O2)cc1I | -1.54% [at 42.5 µM] (inactive) |
| CC[N+](CC)(CC)CCOc1cccc(OCC[N+](CC)(CC)CC)c1OCC[N+](CC)(CC)CC | 0.0322% [at 42.5 µM] (inactive) |
| C[N+]1(C)[C@@H]2CC(OC(=O)[C@H](CO)c3ccccc3)C[C@H]1[C@@H]1O[C@@H]12 (stereo not given in full) | 0.162% [at 42.5 µM] (inactive) |
| C[C@@H]1C[C@H]2[C@@H]3CCC4=CC(=O)C=C[C@]4(C)[C@@]3(F)[C@@H](O)C[C@]2(C)[C@H]1C(=O)CO | -1.03% [at 42.5 µM] (inactive) |
| C[C@H]1C[C@H]2[C@@H]3CCC4=CC(=O)C=C[C@]4(C)[C@@]3(F)[C@@H](O)C[C@]2(C)[C@@]1(O)C(=O)COP(=O)(O)O | 3.28% (inactive) |
| CCOC(=O)OC(C)OC1=C(C(=O)Nc2ccccn2)N(C)S(=O)(=O)c2ccccc21 (stereo not given) | 1.41% [at 42.5 µM] (inactive) |
| C[N+](C)(C)CC(O)CC(=O)[O-] (stereo not given) | -1.02% [at 42.5 µM] (inactive) |
| Cc1cccc(C)c1OCC(C)N (stereo not given) | -0.183% [at 42.5 µM] (inactive) |
| CC(C)NCC(O)c1ccc(NS(C)(=O)=O)cc1 (stereo not given) | 0.723% (inactive) |
| CC[C@H]1OC(=O)[C@H](C)[C@@H](O[C@H]2C[C@@](C)(OC)[C@@H](O)[C@H](C)O2)[C@H](C)[C@@H](O[C@@H]2O[C@H](C)C[C@H](N(C)C)[C@H]2O)[C@](C)(OC)C[C@@H](C)C(=O)[C@H](C)[C@@H](O)[C@]1(C)O | -0.642% (inactive) |
| NCCCNCCSP(=O)(O)O | 0.961% [at 8.39 µM] (inactive) |
| NS(=O)(=O)c1cc2c(cc1Cl)NC(C(Cl)Cl)NS2(=O)=O (stereo not given) | 0.685% [at 42.5 µM] (inactive) |
| CCOC(=O)[C@H](CCc1ccccc1)N[C@@H](C)C(=O)N1CCC[C@H]1C(=O)O | -1.36% [at 42.5 µM] (inactive) |
| COC(=O)[C@@H]1[C@H]2C[C@H]3c4[nH]c5ccccc5c4CCN3C[C@@H]2CC[C@@H]1O | -2% [at 42.5 µM] (inactive) |
| Oc1cccc(O)c1O | 3.58% (inactive) |
| COc1cc(C(=O)NC2CCCNC2)cc(OC)c1OC (stereo not given) | 2.53% [at 42.5 µM] (inactive) |
| CCN[C@@H]1C[C@H](N)[C@@H](OC2OC(CN)=CCC2N)[C@H](O)[C@H]1O[C@H]1OC[C@](C)(O)[C@H](NC)[C@H]1O (stereo not given in full) | -0.986% [at 0.349 µM] (inactive) |
| O=C(O)CCNC(=O)c1ccccc1 | 0.228% [at 42.5 µM] (inactive) |

| Structure (SMILES) | activation |
| --- | --- |
| CN1CCN(C(c2ccccc2)c2ccccc2)CC1 | 0.152% [at 42.5 µM] (inactive) |
| CCCN(CCC)C(=O)C(CCC(=O)O)NC(=O)c1ccccc1 (stereo not given) | -0.57% [at 42.5 µM] (inactive) |
| CNS(=O)(=O)Cc1ccc2[nH]cc(CCN(C)C)c2c1 | 0.721% [at 42.5 µM] (inactive) |
| CCN(CC)CCNC(=O)c1cc(S(C)(=O)=O)ccc1OC | 0.698% [at 42.5 µM] (inactive) |
| CCOC(=O)[C@H](CCc1ccccc1)N[C@@H](C)C(=O)N1[C@H](C(=O)O)C[C@@H]2CCC[C@@H]21 | 1.1% [at 42.5 µM] (inactive) |
| Nc1ccc(S(=O)(=O)NC(=O)c2ccccc2)cc1 | -0.238% [at 42.5 µM] (inactive) |
| CN1CCN(c2c(F)cc3c(=O)c(C(=O)O)cn(CCF)c3c2F)CC1 | -2.94% [at 42.5 µM] (inactive) |
| CCn1cc(C(=O)O)c(=O)c2cnc(N3CCCC3)nc21 | -3.86% [at 8.39 µM] (inactive) |
| CCn1cc(C(=O)O)c(=O)c2cc(F)c(N3CCNCC3)cc21 | -0.484% [at 42.5 µM] (inactive) |
| Cc1[nH]cnc1CN1CCc2c(c3ccccc3n2C)C1=O | 4.24% [at 42.5 µM] (inactive) |
| CC(C)(C)NCC(O)COc1cccc2c1C[C@H](O)[C@H](O)C2 (stereo not given in full) | -0.7% [at 42.5 µM] (inactive) |
| O=C(Oc1ccccc1C(=O)O)c1ccccc1O | -1.54% [at 42.5 µM] (inactive) |
| C[n+]1ccccc1/C=N/O | 0.142% [at 42.5 µM] (inactive) |
| CC12CCC(CC1=O)C2(C)C (stereo not given) | 1.17% (inactive) |
| COC(=O)CCc1ccc(OCC(O)CNC(C)C)cc1 (stereo not given) | -0.491% [at 42.5 µM] (inactive) |
| NCCCCCC(=O)O | 0.0848% [at 42.5 µM] (inactive) |
| CCOc1cc(N)c(Cl)cc1C(=O)NCC1CN(Cc2ccc(F)cc2)CCO1 (stereo not given) | 16.1% [at 42.5 µM] (inactive) |
| Cc1ccc(S(=O)(=O)NC(=O)NN2CC3CCCC3C2)cc1 (stereo not given) | -0.923% [at 42.5 µM] (inactive) |
